Assay results from PubChem BioAssay (Tox21).
Inconclusive results are not listed. Where a call stands in place of a potency, no number is given. The source made the active and inactive calls. The call rests on the fitted dose curve; in most records, active means well fitted activation curve with a large enough effect; inconclusive means small, poorly fitted or top-dose-only effect; inactive means flat fitted curve, though single readings scatter.

assay: qHTS assay to identify small molecule phospholipidosis (PLD) inducers (AID 1259344); conditions: HepG2 phospholipidosis, LipidTOX Red imaging, 24 h; series mostly up to 38.3 µM
Text: National Center for Advancing Translational Sciences [NCATS]
Drug-induced Phospholipidosis (PLD) caused by cationic amphiphilic drugs is characterized by the appearance of unicentric or multicentric-lamellar bodies when viewed under electron microscope. Electron microscopy is the gold standard method for PLD detection, however, this method is time-consuming and labor intensive, making it unsuitable for evaluating a large set of compounds. A cell-based phospholipidosis assay has been developed using the LipidTox reagent in HepG2 cells and miniaturized into a 1536-well plate format. Drug induced phospholipid accumulation is stained with the LipidTox dyes in red color which then is determined using an automated high content screening system.
HepG2 cells are dispensed at 900 cells/3 uL/well into Collagen I-coated 1536-well black-wall/clear-bottom assay plates (Greiner Bio-One, Monroe, NC) using the Multidrop Combi 8 channel dispenser (Thermo Fisher, Waltham, MA, USA). The assay plates are incubated at 37 C for 4 hours to allow the cell attachment. 3 uL of 1:500 LipidTOX Red dye is added using the dispenser, and then 23 nL compounds are added via a Wako Pintool station (Wako Automation, San Diego, CA). Amiodarone, a known PLD inducer, was used as a positive control and DMSO was used as a negative control. The assay plates were then incubated at 37 C for 24 hours.
For fixations, 4 uL of 8% paraformaldehyde fixative solution containing 10 ug/mL Hoechst 33342 in Dulbecco's phosphate-buffered saline (DPBS) is added using a Kalypsys washer/dispenser (Kalypsys, San Diego, CA, USA). After incubation at room temperature for 30 min, the assay plates are washed once with DPBS using a Kalypsys washer/dispenser. The assay plates are then sealed and stored at 4 C before imaging. The fluorescence intensities (595 nm excitation, 615 nm emission for LipidTOX; 352 nm excitation, 461 nm emission for Hoechst 33342) are measured using an ImageXpress Micro Widefield High Content Screening System (Molecular Devices, Sunnyvale, CA, USA) with a 20x Plan Fluor objective. Images are acquired for one site in each well and analyzed with the MetaXpress software (Molecular Devices) using the Transfluor module. Several algorithmic outputs, such as pit count per well, pit count per cell, pit integrated intensity per well, and pit integrated intensity per cell, are used for quantitative image analysis for PLD.
Potency means the concentration at half of the fitted maximal effect.

| SMILES | Potency |
| --- | --- |
| Cc1cc(OCCOCC[N+](C)(C)Cc2ccccc2)ccc1C(C)(C)CC(C)(C)C | inactive |
| COc1ccc(Cc2cnc(N)nc2N)cc1OC | inactive |
| COc1nc(C)nc(Cl)c1NC1=NCCN1 | inactive |
| NCCCCCC(=O)O | inactive |
| Cc1ccc(-c2cc(C(F)(F)F)nn2-c2ccc(S(N)(=O)=O)cc2)cc1 | inactive |
| CC[C@]1(O)C[C@@H]2CN(CCc3c([nH]c4ccccc34)[C@@](C(=O)OC)(c3cc4c(cc3OC)N(C)[C@H]3[C@@](O)(C(=O)OC)[C@H](OC(C)=O)[C@]5(CC)C=CCN6CC[C@]43[C@@H]65)C2)C1 | inactive |
| CC(C)CCOC(=O)c1ccc(N(C)C)cc1 | inactive |
| Nc1nc(=S)c2[nH]cnc2[nH]1 | inactive |
| Cc1scc2c1N(C(=O)CN1CCN(C)CC1)c1ccccc1NC2=O | inactive |
| CCCOC(=O)c1cc(O)c(O)c(O)c1 | inactive |
| NC12CC3CC(CC(C3)C1)C2 | inactive |
| CCn1cc(C(=O)O)c(=O)c2cc(F)c(N3CCNC(C)C3)c(F)c21 (stereo not given) | inactive |
| O=C(O)CP(=O)(O)O | inactive |
| COc1cc(C(=S)N2CCOCC2)ccc1O | inactive |
| COC(c1ccccc1)(c1ccccc1)[C@H](Oc1nc(C)cc(C)n1)C(=O)O | inactive |
| CCC(C)(C)C(=O)O[C@H]1C[C@@H](C)C=C2C=C[C@H](C)[C@H](CC[C@@H]3C[C@@H](O)CC(=O)O3)[C@H]21 | inactive |
| CC1COc2c(N3CCN(C)CC3)c(F)cc3c(=O)c(C(=O)O)cn1c23 (stereo not given) | inactive |
| Clc1ccc2c(c1)C(N1CCNCC1)=Nc1ccccc1O2 | inactive |
| CC1=CC(=O)c2ccccc2C1=O | inactive |
| CNC1(C)C2CCC(C2)C1(C)C (stereo not given) | inactive |

| SMILES | Potency |
| --- | --- |
| NC(N)=NC(=O)Cc1c(Cl)cccc1Cl | inactive |
| OCC(CO)N[C@H]1C[C@](O)(CO)[C@@H](O)[C@H](O)[C@H]1O | inactive |
| Cc1ccnc2c1NC(=O)c1cccnc1N2C1CC1 | inactive |
| NC(Cc1ccc(Cl)cc1)C(=O)O (stereo not given) | inactive |
| O=C(O)c1cn(-c2ccc(F)cc2)c2cc(N3CCNCC3)c(F)cc2c1=O | inactive |
| CCCCCC(=O)O[C@]1(C(C)=O)CC[C@H]2[C@@H]3CCC4=CC(=O)CC[C@]4(C)[C@H]3CC[C@@]21C | inactive |
| CN(C)c1ccc(C(=C2C=CC(=[N+](C)C)C=C2)c2ccccc2)cc1 | inactive |
| CCN(CC)C(=O)Nc1ccc(OCC(O)CNC(C)(C)C)c(C(C)=O)c1 (stereo not given) | inactive |
| N[C@@H]1CONC1=O | inactive |
| c1cnc2cc3c(cc2n1)C1CNCC3C1 | inactive |
| COc1ccc(CCN(C)CCCC(C#N)(c2ccc(OC)c(OC)c2)C(C)C)cc1OC (stereo not given) | inactive |
| C=CS(=O)(=O)O | inactive |
| CCC[C@H](N[C@@H](C)C(=O)N1[C@H](C(=O)O)C[C@@H]2CCCC[C@@H]21)C(=O)OCC | inactive |
| NC(=Nc1ccccc1)Nc1ccccc1 | inactive |
| NNCCc1ccccc1 | inactive |
| O=C1NCC2(CCN(CCc3ccccc3)CC2)O1 | inactive |
| CC(C)(C)NCC(O)c1cc(O)cc(O)c1 (stereo not given) | inactive |
| CNCCC(Oc1ccc(C(F)(F)F)cc1)c1ccccc1 (stereo not given) | 10 µM (active) |
| O=S(=O)(O)c1ccc2nc(-c3ccccc3)[nH]c2c1 | inactive |
| [Cl][In]([Cl])[Cl] | inactive |
